# Results filed as inconclusive are left out. Values without a mark were called inactive. Calls of active or inactive are those of the source. Calls follow the shape of the full dose curve.
# Test: S16 Schwann cell PMP22 intronic element beta-lactamase assay (AID 624044); also: nearly all actives have a fitted effect of over 15% in size
# Details: S16 rat Schwann cells, PMP22 element beta-lactamase FRET, 24 h; series mostly up to 38.3 µM; ratio activity, negative = inhibition: at the top concentration
# Excerpt: Description: Charcot-Marie-Tooth-Association [CMTA] National Center for Advancing Translational Sciences [NCATS] Charcot-Marie-Tooth (CMT) disease was first characterized by Jean-Martin Charcot and Pierre Marie in France and, independently, by Howard Henry Tooth in England in 1886. CMT is one of the most common inherited neurological diseases, affecting approximately 1 in 2,500 Americans. […] The most prevalent type of CMT is known as CMT1A and caused by a duplication of the PMP22 gene which leads to over-expression of this protein. PMP22 is a glycosylated intrinsic membrane protein accounting for 2-5% of the myelin protein content, and its over-expression results in demyelination and subsequently axonal loss. A pair of cellular transcription-based assays was developed in the S16 rat Schwann cell lines (Hai, M., et al., 2002) stably transfected with orthogonal reporters - firefly luciferase (Fluc) and beta-lactamase (beta-Lac) - whose expression is driven by an intronic regulatory element of the PMP22 gene (Jones, E.A., et al., 2011) to recapitulate endogenous expression of PMP22. The current assay employs Blac as a reporter of PMP22 expression. A comprehensive library of approved drugs, the NCGC Pharmaceutical Collection (Huang, R., et al., 2011), was screened in the cross-validating platform of the orthogonal reporter assays to identify drug modulators inhibitory towards PMP22 expression. A set of counter-screens was devised to address non-specific activity of the library. An ATP-dependent CellTiter-Glo assay (developed by Promega Corp) was utilized to control cell viability. In addition, biochemical Fluc enzyme assay was performed to assess direct inhibition of the Fluc enzymatic activity. References Hai, M., Muja, N., DeVries, G.H., Quarles, R.H. and Patel, P.I. Comparative analysis of Schwann cell lines as model systems for myelin gene transcription studies. J Neurosci Res, 2002. 69(4): pp 497-508 Huang, R., Southall, N., Wang, Y., Yasgar A., Shinn P., Jadhav, A. , Nguyen, D.-T. and Austin, C.P., The NCGC pharmaceutical collection: a comprehensive resource of clinically approved drugs enabling repurposing and chemical genomics. Sci Transl Med, 2011. 3(80): p. 80ps16.
# S16 Schwann cell PMP22 intronic element beta-lactamase assay The beta-Lac-expressing S16 cells were seeded in black clear-bottom 1536 well plates at between 500-750 cells/6uL in DMEM medium containing 10% FBS, w/o phenol red. After overnight incubation at 37 degree Celsius/5% C02, 23 nL of compounds or DMSO were delivered to each well using a pin tool, followed by 24h-incubation at 37 degree Celsius/5% C02. Then one microl of LiveBLAzer FRET B/G detection mix (Invitrogen) was added to each well. An EnVision plate reader (PerkinElmer) was used to detect the dual beta-Lac output composed of fluorescence at 460nm for beta-Lac expression and FRET at 535nm for cell viability. The % signal at 535 nm was scaled to a full range of DMSO and zero and then normalized using the maximum response observed in the screen as 100% activity. The % signal at 460nm was normalized to the average readings of potassium clavulanate (a positive control) - treated cells relative to DMSO-treated cells (0% Activity). The concentration-effect curves were then classified based on curve quality (r2), response magnitude and degree of measured activity.
# Potency is read from the fitted curve at half-maximal effect.
SMILES,"ratio activity, negative = inhibition",Potency
CC1(C)CCC(C)(C)c2cc(NC(=O)c3ccc(C(=O)O)cc3)ccc21,-24.1%,
COC1=C(OC)C(=O)C(CCCCCCCCCCO)=C(C)C1=O,-5.88%,
CCC1=C(C)CN(C(=O)NCCc2ccc(S(=O)(=O)NC(=O)NC3CCC(C)CC3)cc2)C1=O (stereo not given),-10.3%,
O=C(NCC1CCCCN1)c1cc(OCC(F)(F)F)ccc1OCC(F)(F)F (stereo not given),-2.07%,
CCN(CCO)CCCC(C)Nc1ccnc2cc(Cl)ccc12 (stereo not given),-12.6%,
O=c1oc2cc(O)ccc2s1,-0.257%,
CCc1nc(N)nc(N)c1-c1ccc(Cl)cc1,,9.99 µM (active)
Cc1c(OCC(F)(F)F)ccnc1CS(=O)c1nc2ccccc2[nH]1 (stereo not given),0.0171%,
CCCCC(CC)COC(=O)C(C#N)=C(c1ccccc1)c1ccccc1 (stereo not given),-2.18%,
CC(C)(S)[C@@H](N)C(=O)O,1.83%,
CCOc1cc(CC(=O)N[C@@H](CC(C)C)c2ccccc2N2CCCCC2)ccc1C(=O)O,-4.9% [at 17.1 µM],
CCCCCCCCCCCCCCCCCCCCCCO,1.18%,
Cc1ccc(C)c(OCCCC(C)(C)C(=O)O)c1,2.83%,
Oc1ccc(OCc2ccccc2)cc1,,6.73 µM (active)
CS(=O)(=O)OCCCCOS(C)(=O)=O,-3.6%,
CCCCCCCCOc1ccccc1C(=O)Nc1ccc(C(=O)OCC[N+](C)(CC)CC)cc1,-2.98%,
NS(=O)(=O)c1cc(C(=O)O)c(NCc2ccco2)cc1Cl,0.444%,
CC[C@]1(O)C[C@H]2CN(CCc3c([nH]c4ccccc34)[C@@](C(=O)OC)(c3cc4c(cc3OC)N(C=O)[C@H]3[C@@](O)(C(=O)OC)[C@H](OC(C)=O)[C@]5(CC)C=CCN6CC[C@]43[C@@H]65)C2)C1,,0.282 µM (active)
COc1c2occc2cc2ccc(=O)oc12,0.108%,
CCC[C@@H]1C[C@@H](C(=O)N[C@@H]([C@H]2O[C@H](SC)[C@H](O)[C@@H](O)[C@H]2O)[C@@H](C)O)N(C)C1,1.42%,

SMILES,"ratio activity, negative = inhibition",Potency
O=C(OC1C[C@H]2CC[C@@H](C1)[N+]21CCCC1)C(O)(c1ccccc1)c1ccccc1 (stereo not given in full),-0.887%,
CC1(C)NC(=O)N(c2ccc([N+](=O)[O-])c(C(F)(F)F)c2)C1=O,-14%,
Nc1ccc(S(N)(=O)=O)cc1,1.46%,
C[C@]12CCC(=O)C=C1CC[C@@H]1[C@H]2[C@@H](O)C[C@@]2(C)[C@H]1CC[C@]2(O)C(=O)CO,-2.3%,
c1ccc2[nH]c(-c3cscn3)nc2c1,-0.118%,
O=C1CCc2ccc(OCCCCN3CCN(c4cccc(Cl)c4Cl)CC3)cc2N1,-22.1%,
CNC[C@@H](O)[C@@H](O)[C@H](O)[C@H](O)CO,3.3%,
C[C@H](Cn1cnc2c(N)ncnc21)OCP(=O)(O)O,-9.97%,
O=C1c2ccccc2-c2n[nH]c3cccc1c23,-20.4%,
O=P(O)(O)C(O)(Cn1ccnc1)P(=O)(O)O,5.24%,
N[C@@H](Cc1cc(I)c(Oc2cc(I)c(O)c(I)c2)c(I)c1)C(=O)O,2.01%,
CN(c1nccc(=O)[nH]1)C1CCN(c2nc3ccccc3n2Cc2ccc(F)cc2)CC1,0.824%,
O=C(O)c1cn(-c2ccc(F)cc2)c2cc(N3CCNCC3)c(F)cc2c1=O,1%,
Cc1cc2cc3c(C)cc(=O)oc3c(C)c2o1,0.177% [at 17.1 µM],
CCCCc1ccc2nc(NC(=O)OC)[nH]c2c1,,0.239 µM (active)
CC(C)c1ccc2oc3nc(N)c(C(=O)O)cc3c(=O)c2c1,4.63%,
CCCCN(CCCC)CCC(O)c1cc2c(Cl)cc(Cl)cc2c2cc(C(F)(F)F)ccc12 (stereo not given),-6.37% [at 17.1 µM],
C[Se]CCC(N)C(=O)O (stereo not given),4.04%,
Cc1nc2n(c(=O)c1CCN1CCC(c3noc4cc(F)ccc34)CC1)CCCC2,-3.89%,
CC1=C(C)C(=O)C(C(CCCCCC(=O)O)c2ccccc2)=C(C)C1=O (stereo not given),9.96%,
